# According to PubChem BioAssay AID602310 (National Center for Advancing Translational Sciences (NCATS), 2012):
# Hit rate of the full screen: of about 410,000 compounds, about 310 (0.076%) were called active. Roughly 2% stayed inconclusive and do not appear here. The call rests on the fitted dose curve; in most records, active means well fitted curve in the direction sought with a large enough effect; inconclusive means small, poorly fitted or top-dose-only effect; inactive means flat fitted curve, though single readings scatter. The list comes from a sample in which actives are over-represented; it also holds similar structures and randomly drawn compounds.
# Target: DNA dC->dU-editing enzyme APOBEC-3G (Homo sapiens) (UniProt Q9HC16)
# Sequence (Q9HC16 whole entry, looked up): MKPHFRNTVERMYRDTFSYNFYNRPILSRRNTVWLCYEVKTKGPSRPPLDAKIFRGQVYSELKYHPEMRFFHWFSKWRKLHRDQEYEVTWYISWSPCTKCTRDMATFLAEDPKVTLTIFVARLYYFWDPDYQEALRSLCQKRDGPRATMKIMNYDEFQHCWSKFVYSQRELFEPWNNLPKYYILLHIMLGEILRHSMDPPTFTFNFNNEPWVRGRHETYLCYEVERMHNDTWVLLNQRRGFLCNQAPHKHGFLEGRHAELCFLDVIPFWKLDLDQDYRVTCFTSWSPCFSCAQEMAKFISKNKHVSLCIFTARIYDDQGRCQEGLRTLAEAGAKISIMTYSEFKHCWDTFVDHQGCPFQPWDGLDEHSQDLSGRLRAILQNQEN
# Assay: qHTS for Inhibitors of Vif-A3G Interactions: qHTS; further: nearly all actives have a fitted effect of over 60% in size;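 on activity, negative = active: hits raise eYFP signal because A3G escapes Vif-driven loss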
# Settings: HeLa A3G-eYFP + Vif (tagged APOBEC3G with the HIV-1 protein that degrades it), YFP fluorescence, overnight; series mostly up to 46.1 µM; activity, negative = active: at the top concentration
# Text: The recent discovery and characterization of host restriction factors, which provide a potent defense to invading retroviruses, has provided new targets for antiviral drug development. APOBEC3G (A3G) and APOBEC3F (A3F) are potent cytidine deaminases that block HIV-1 replication; HIV-1 expresses the Vif protein, which counteracts A3G and A3F by binding to them and inducing their proteasomal degradation. The Vif-A3G and Vif-A3F interactions provide two potential targets for development of small molecules which can interfere with the ability of Vif to degrade A3G or A3F. […] To identify inhibitors that can interfere with Vif mediated degradation of A3G and A3F, we have developed Hela cell lines that stably express A3G or A3F tagged with eYFP at the C-terminal end (A3G-eYFP or A3F-eYFP, respectively) and Vif. In the absence of an inhibitor, Vif induces degradation of A3G-eYFP and A3F-eYFP, and the cells are not fluorescent. In the presence of an inhibitor, it is expected that Vif will be unable to degrade A3G-eYFP and/or A3F-eYFP, resulting in an increase in yellow fluorescence. In this assays Vif A3G was screened against the Molecular Library Small Molecule Repository (MLSMR). NIH Chemical Genomics Center [NCGC] NIH Molecular Libraries Probe Centers Network [MLPCN] MLPCN Grant: MH093245 Assay Submitter (PI): Vinay Pathak, National Cancer Institute
# 5 uL of 700 cells/well of A3G-YFP cells are dispensed into black, clear bottom plates. The plates are incubated overnight at 37 deg C. 23 nL of compounds are added by pintool. The plates are incubated overnight at 37 deg C and then read on the TTP Acumen (Ex 488/ Em 500-530).
# On the % scale 0 is the no-effect control and ±100 the full control effect; potency means the concentration at half of the fitted maximal effect.
Compound,"activity, negative = active",Potency
O=c1[nH]c(=O)n(Cc2ccccc2)c(O)c1/C=N/Nc1c(F)c(F)c(F)c(F)c1F,-1.03% (inactive),–
CCC(=NCCc1ccccc1)c1c(O)n(C2CCCCC2)c(=O)[nH]c1=O,-0.155% (inactive),–
ClCCN(CCCl)c1ccc(C=Nc2ccc(/C=C/c3ccnc4ccccc34)cc2)cc1,-17.1% (inactive),–
CC/C(=N\NC(=O)c1ccccc1O)c1c(O)n(Cc2ccccc2)c(=O)[nH]c1=O,–,10 µM (active)
